EPAC1 antag = qHTS for Antagonist of cAMP-regulated guanine nucleotide exchange factor 3 (EPAC1): primary screen; Rap guanine nucleotide exchange factor 3 (Homo sapiens), O95398; EPAC1 GEF assay, Rap1b-BODIPY-GDP exchange fluorescence; Potency, µM (doses to about 115 µM), usual class: inhibitors; 0.14% of 360,000 active; AID 720709, 2013; also: nearly all actives have a fitted effect of over 50% in size
Target sequence (O95398 whole entry, looked up): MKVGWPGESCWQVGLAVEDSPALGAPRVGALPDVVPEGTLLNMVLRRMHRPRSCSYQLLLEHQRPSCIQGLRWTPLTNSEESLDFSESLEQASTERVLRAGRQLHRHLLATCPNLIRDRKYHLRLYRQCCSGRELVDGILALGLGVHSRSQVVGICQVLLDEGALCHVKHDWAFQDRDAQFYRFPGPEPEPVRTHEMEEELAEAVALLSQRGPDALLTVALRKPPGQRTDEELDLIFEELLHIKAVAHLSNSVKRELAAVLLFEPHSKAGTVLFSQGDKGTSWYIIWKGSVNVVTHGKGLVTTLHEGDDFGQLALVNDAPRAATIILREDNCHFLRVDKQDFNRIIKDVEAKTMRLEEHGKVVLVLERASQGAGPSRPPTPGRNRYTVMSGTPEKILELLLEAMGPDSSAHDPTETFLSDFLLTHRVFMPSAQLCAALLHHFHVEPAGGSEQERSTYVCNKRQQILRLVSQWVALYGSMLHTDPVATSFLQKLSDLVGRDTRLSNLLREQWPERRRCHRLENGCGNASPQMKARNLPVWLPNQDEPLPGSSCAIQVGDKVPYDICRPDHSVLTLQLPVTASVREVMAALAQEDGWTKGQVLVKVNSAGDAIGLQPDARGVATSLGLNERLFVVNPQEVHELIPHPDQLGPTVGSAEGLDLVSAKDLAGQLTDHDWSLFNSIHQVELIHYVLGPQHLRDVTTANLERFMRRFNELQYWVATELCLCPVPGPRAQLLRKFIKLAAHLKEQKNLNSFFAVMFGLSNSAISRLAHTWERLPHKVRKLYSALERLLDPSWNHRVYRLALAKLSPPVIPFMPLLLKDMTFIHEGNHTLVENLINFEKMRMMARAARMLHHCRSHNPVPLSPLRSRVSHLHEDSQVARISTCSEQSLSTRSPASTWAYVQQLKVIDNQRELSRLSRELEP
EPAC2 ag = qHTS for Agonist of cAMP-regulated guanine nucleotide exchange factor 4 (EPAC2): primary screen. Rap guanine nucleotide exchange factor 4 (Homo sapiens), Q8WZA2. EPAC2 activation, biochemical qHTS; response scale: 100% = 6.5 mM cAMP response. Potency, µM (titrated, usually from 154 µM), usual class: activators. 0.079% of 360,000 active. AID 720711, 2013; also: nearly all actives have a fitted effect of over 50% in size
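Readout is BODIPY fluorescence (480 nm excitation, 540 nm emission), which falls as labeled GDP is exchanged off Rap1B. EPAC2 at 100 nM acted on 250 nM RAP1B-BODIPY-GDP with 50 uM GDP present.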
EPAC2 antag = qHTS for Antagonist of cAMP-regulated guanine nucleotide exchange factor 2 (EPAC2): primary screen. Rap guanine nucleotide exchange factor 4 (Homo sapiens), Q8WZA2. EPAC2 GEF exchange of Rap1B-BODIPY-GDP, fluorescence. Potency, µM (titrated, usually from 114 µM), hits mostly inhibitors. 0.18% of 360,000 active; also: nearly all actives have a fitted effect of over 45% in size
BRCA1 expr up = qHTS Assay to Identify Small Molecule Activators of BRCA1 Expression; MCF7-BRCA1-FFLuc reporter, luminescence, 48 h; response scale: scaled: vehicle 0%, 10 µM genistein 100%; Potency, µM (doses to about 46.1 µM), most hits filed as activators; 1.1% of 380,000 active; also: nearly all actives have a fitted effect of over 80% in size
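Luminescence from a BRCA1-driven firefly luciferase in MCF7 cells was the read-out, taken 15 min after substrate addition following 48 h compound exposure at 37 °C. Data were normalized to a 10 microM genistein control and DMSO vehicle.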
EPAC1 ag = qHTS for Agonist of cAMP-regulated guanine nucleotide exchange factor 3 (EPAC1): primary screen | Potency, µM (series often up to 154 µM), hits mostly activators | EPAC1 agonist qHTS, biochemical assay; response scale: 100% = response to 6.5 mM cAMP | AID 720707, 2013 | 0.073% of 360,000 active; also: nearly all actives have a fitted effect of over 60% in size
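Multi-concentration qHTS readout: loss of Rap1B-bound BODIPY-GDP fluorescence driven by 100 nM EPAC1 with excess GDP (50 uM), monitored kinetically at room temperature; agonist response expressed relative to 6.5 mM cAMP.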
RGS4 inhibitor = Inhibitors of Regulator of G Protein Signaling (RGS) 4: qHTS; Transcreener GDP fluorescence polarization, RGS4-accelerated GTP hydrolysis; Potency, µM (highest dose often 114 µM), most hits filed as inhibitors; 0.039% of 390,000 active; also: nearly all actives have a fitted effect of over 75% in size
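MLSMR compounds (23 nl, pin-transferred) preincubated 10 min at room temperature with a 500nM (2x) first reagent, then RGS4 at 900nM (2x) plus Transcreener GDP mix added; fluorescence polarization (620/688 nm) read before and after 90 min at 30 °C.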
Hits are given with their value; . = inactive; ? = inconclusive; / = not tested or not shown; ! = repeats disagree; [ ] = remark or other dose. Hits are enriched below; roughly 1.3% of the tested compounds scored in any of these assays. Calls follow the shape of the dose curve; as a rule, active = well fitted curve in the direction sought with a large enough effect; inconclusive = small, poorly fitted or top-dose-only effect, or another doubt; inactive = no such curve, though single readings can be large; an effect the other way counts as inactive or inconclusive.

SMILES	EPAC1 antag	EPAC2 ag	EPAC2 antag	BRCA1 expr up	EPAC1 ag	RGS4 inhibitor
COCCCNC(=O)COc1ccc(Br)cc1Cl	.	.	.	12.6µM	.	.
CCCOc1ccc(-c2nnc(N)s2)cc1	.	.	.	4.5µM	.	.
NS(=O)(=O)c1ccc2c(c1)C1C=CCC1C(C1CC=CCC1)N2 (configuration not stated)	70.8µM	.	.	.	.	?
O=C(O)CSc1cc(NS(=O)(=O)c2ccc(Br)cc2)c2ccccc2c1O	56.2µM	.	?	.	.	?
CN1CCN(C(=O)c2cc(-c3ccccc3)on2)CC1	.	.	.	7.9µM	.	.
O=C(NCCc1c[nH]c2ccccc12)C(=O)Nc1ccccc1	.	.	.	11.2µM	.	.
CN(C)/C=C1\N=C(c2ccc3c(c2)OCO3)OC1=O	.	.	.	7.9µM	.	.
COc1ccc(-c2nnn(Cc3ccccc3F)n2)cc1	.	.	.	3.98µM	.	.
O=C(Cn1cnc2ccccc2c1=O)Nc1ccc2c(c1)OCCO2	.	.	.	3.16µM	.	.
CC(=O)Nc1ccc2[nH]ccc2c1	.	.	.	.	.	.
CC(NC(=O)Cc1ccc(S(=O)(=O)N2CCOCC2)s1)c1ccc(Cl)c(Cl)c1 (configuration not stated)	.	.	.	.	.	.
COC(=O)c1ccccc1CSc1nsc(C)c1C#N	.	.	?	.	.	?
O=C(NCc1ccccc1)C(=O)Nc1nccs1	.	.	.	.	.	?
Cc1ccc(/C=C(\C#N)C(=O)Nc2cccc(Br)c2)o1	/	/	/	/	/	.
COc1ccc(C2OC(=O)CC2C(=O)NCc2ccc(F)cc2)cc1OC (configuration not stated)	.	.	.	.	.	.
CNc1ccc(/C=C(\CCC(=O)O)c2nc3ccccc3s2)cc1[N+](=O)[O-]	45µM	.	.	.	?	.
Cc1ccc2oc(Nc3nc(-c4ccccc4)cc(=O)[nH]3)nc2c1	?	.	.	3.55µM	.	.
COC(=O)c1cnc(SCc2ccc(Cl)cc2)n1C	.	.	.	11µM	.	.
CN(C)c1ccc(NC(=O)COC(=O)CNC(=O)c2cccs2)cc1	.	.	.	.	.	.
CC(O)CNc1nc(N)[nH]c(=O)c1N=Nc1ccccc1 (configuration not stated)	.	.	.	.	.	.
COC(=O)c1ccc(OCCOc2ccccc2)cc1	.	.	.	.	.	.
COc1ccc(Nc2c3c(nc4ccccc24)CCCC3)cc1OC	.	.	.	.	.	.
CC1CC(C)CN(CCOc2cccc(Cl)c2Cl)C1 (configuration not stated)	.	.	.	.	.	.
CCN(CC)c1ncnc2c1ncn2[C@H]1CN(Cc2ccco2)C[C@@H](CO)O1	.	.	.	.	.	/
Cc1ccc(-n2c(SCc3cccc(F)c3)nc3[nH]ncc3c2=O)cc1C	/	/	/	/	/	.
SMILES	EPAC1 antag	EPAC2 ag	EPAC2 antag	BRCA1 expr up	EPAC1 ag	RGS4 inhibitor
c1ccc(COc2ccc(CN3CCN(c4ccccn4)CC3)cc2)cc1	?	.	.	2µM	.	.
COc1cc(C)ccc1OCc1cc(C(=O)N(C)CCCN2CCOCC2)no1	.	.	.	7.9µM	.	.
Cc1ccc(S(=O)(=O)Oc2cccc(/C=N/Nc3ccc(C(=O)O)cc3)c2)cc1	.	.	56.2µM	.	.	.
CC(C)C(=O)Nc1nnc(COc2ccc(Cl)cc2)s1	.	.	.	.	.	.
O=C(NCCCc1ccncc1)C1CCC(=O)N(Cc2cccc(C(F)(F)F)c2)C1 (configuration not stated)	.	.	.	.	.	.
COCCCNC(=O)c1sc2ncccc2c1-n1cccc1	/	/	/	/	/	.
C/C(=N/OCc1ccc(Br)cc1)c1ccccn1	.	.	.	3.5µM	.	.
CCCCCNC(=O)C(c1cc2ccccc2o1)n1c(=O)c(-c2ccco2)nc2ccccc21 (configuration not stated)	56.2µM	.	?	/	.	/
Clc1cccc2sc(N3CCOCC3)nc12	.	.	.	15.8µM	.	.
CN1C(=O)C(CC(=O)NCCc2ccccc2)N(NC(=O)c2ccc(Cl)cc2)C1=S (configuration not stated)	.	.	.	.	.	.
O=C(NCC1CC1)NC(=O)c1ccccc1F	.	.	.	12.6µM	.	/
CN(C)/C=C1\C=C2C(=O)c3ccccc3N2C1=O	.	35µM	.	.	?	.
Cc1cc(C)c(Nc2cc(S(=O)(=O)O)c(N)c3c2C(=O)c2ccccc2C3=O)c(C)c1	50µM	.	?	.	.	?
N#Cc1ccc(Oc2ccc(S(=O)(=O)N3CCCCC3)cn2)cc1	.	.	.	.	.	.
CC1CCCC(NC(=O)c2ccc3c(c2)OCO3)C1C (configuration not stated)	.	.	.	3.55µM	.	.
Cn1c(Sc2nc3ccccc3n2C)nc2ccccc21	.	.	.	.	.	.
CCc1c(C)c2ccc(OCC(=O)NCC3CCC(C(=O)O)CC3)c(C)c2oc1=O (configuration not stated)	.	.	.	.	.	.
COc1ccc2c(=O)c(-c3ccccc3)coc2c1	.	.	.	?	.	.
COc1ccccc1C(=O)COC(=O)c1ccccc1O	.	.	.	.	.	.
NS(=O)(=O)c1ccc(CNc2ccc3ccccc3n2)cc1	.	.	.	8.9µM	.	.
CCCCN(C(=O)Cc1cccs1)c1nnc(-c2cccnc2)s1	.	.	.	3.2µM	.	.
O=C(NN1CC(=O)N(c2cc(Cl)cc(Cl)c2)CC1=O)c1sccc1Cl	.	.	.	.	.	.
Nc1cc(Cl)nc(N/N=C/c2ccccc2[N+](=O)[O-])n1	.	.	.	11.2µM	.	.
O=C(Nc1cnc2ccccn2c1=O)c1ccc(Cl)cc1	.	.	.	11.2µM	.	.
COc1ccccc1C(=O)COC(=O)c1ccc(N(C)C)cc1	.	.	.	4µM	.	.
